# Laboratory results published in publication PMC4336329 (PLoS ONE, 2015).
# In all, about 310,000 compounds went through this assay and about 14,000 (4.5%) showed an effect of 50% or more. The effect is printed as a negative number. This is one part of a sample in which strong results are shown more often than they occur.
# Target: human ether-à-go-go-related gene (hERG) potassium channel (human, UniProt Q12809)
# Experiment: primary screen, population patch clamp on CHO cells stably expressing hERG; higher = less effect of the substance
# 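Note: peak tail current of the secondary pulse compared with the same well before compound.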
# human ether-à-go-go-related gene (hERG) potassium channel, sequence (Q12809 whole entry, looked up): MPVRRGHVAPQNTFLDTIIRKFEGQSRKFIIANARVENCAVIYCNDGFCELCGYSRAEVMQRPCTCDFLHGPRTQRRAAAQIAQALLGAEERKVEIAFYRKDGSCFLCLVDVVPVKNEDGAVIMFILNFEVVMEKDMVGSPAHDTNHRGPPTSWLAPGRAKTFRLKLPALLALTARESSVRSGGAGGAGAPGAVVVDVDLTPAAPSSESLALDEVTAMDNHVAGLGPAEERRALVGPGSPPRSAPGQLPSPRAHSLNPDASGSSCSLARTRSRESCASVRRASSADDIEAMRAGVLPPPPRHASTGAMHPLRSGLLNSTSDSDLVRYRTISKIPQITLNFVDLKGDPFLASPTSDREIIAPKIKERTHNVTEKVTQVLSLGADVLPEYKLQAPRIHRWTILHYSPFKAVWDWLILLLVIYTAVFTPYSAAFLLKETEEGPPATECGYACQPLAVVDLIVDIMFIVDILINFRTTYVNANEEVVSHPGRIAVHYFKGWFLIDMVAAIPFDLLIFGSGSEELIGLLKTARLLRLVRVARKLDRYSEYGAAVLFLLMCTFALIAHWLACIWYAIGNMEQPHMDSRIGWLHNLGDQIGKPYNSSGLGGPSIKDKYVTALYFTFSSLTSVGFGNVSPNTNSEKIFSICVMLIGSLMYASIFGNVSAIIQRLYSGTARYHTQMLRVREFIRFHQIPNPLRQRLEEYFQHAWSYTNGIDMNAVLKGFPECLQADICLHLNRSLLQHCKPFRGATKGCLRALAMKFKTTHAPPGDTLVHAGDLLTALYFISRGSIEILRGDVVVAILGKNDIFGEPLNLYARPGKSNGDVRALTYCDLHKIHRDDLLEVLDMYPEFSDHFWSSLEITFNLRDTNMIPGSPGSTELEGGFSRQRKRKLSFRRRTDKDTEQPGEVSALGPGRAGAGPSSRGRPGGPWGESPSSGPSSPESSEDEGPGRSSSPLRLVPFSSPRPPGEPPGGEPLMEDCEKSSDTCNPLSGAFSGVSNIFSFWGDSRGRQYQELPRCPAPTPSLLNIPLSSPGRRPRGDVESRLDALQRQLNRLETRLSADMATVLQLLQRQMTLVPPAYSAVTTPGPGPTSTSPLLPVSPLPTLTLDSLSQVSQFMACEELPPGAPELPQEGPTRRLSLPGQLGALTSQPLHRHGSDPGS
row,Compound,"hERG current change (%, negative = inhibition) at 10uM [%]"
1,CN1CCN(c2ccc(S(=O)(=O)N3CCCCC3)cc2NC(=O)Cc2ccccc2F)CC1,-31
2,CCn1nnc(NC(=O)c2cc3ccccc3o2)n1,4.36
3,CCOC(=O)Nc1sc(C(=O)N(C)C)c(C)c1C(=O)OCC,5.73
4,CCOc1ccccc1C1CC(=O)Nc2cc(OC)c(OC)c(OC)c21 (centres unmarked),19.6
5,O=C(O)c1cc(NS(=O)(=O)c2ccc(NCc3ccccc3)c([N+](=O)[O-])c2)cc(C(=O)O)c1,20.9
6,Cc1ccc(N(CC2CO2)S(=O)(=O)c2ccccc2[N+](=O)[O-])cc1 (centres unmarked),1.23
7,COc1ccc(C2/C(=C(\O)c3ccc4c(c3)OCCO4)C(=O)C(=O)N2Cc2ccco2)c(OC)c1 (centres unmarked),-9.64
8,O=C(Nc1ccc(F)c(Cl)c1)C1CCCN(C2=NS(=O)(=O)c3ccccc32)C1 (centres unmarked),-63
9,Cc1ccc(N2CCN(C(=O)NC3CCCCC3)CC2C)cc1 (centres unmarked),4.09
10,Cn1c(N2CCNCC2)nc2ccccc21,-15.7
11,O=C(CSc1nnc(-c2cccs2)o1)NCc1ccco1,-0.74
12,CCN1C(=O)/C(=C/C2=Cc3ccccc3OC2C)SC1=S (centres unmarked),14.7
13,CCCCN(C)C(=O)c1nc2ccccn2c1CN1CCN(c2cnccn2)CC1,-12.4
14,COc1ccccc1/C=C/CN1CCN(Cc2ccc(F)cc2)C(CCO)C1 (centres unmarked),-51
15,COc1ccc(CC(=O)N2CCN(c3ccccn3)CC2)cc1,7.79
16,CCOc1ccc(CN(C)CC(=O)Nc2ccc3c(c2)CCC3)cc1OC,-39
17,Cc1cccn2c(=O)c3cc(C(N)=S)c(=N)n(CCCOC(C)C)c3nc12,-78.2
18,O=S(=O)(c1ccc(Cl)cc1)N1CCN(c2ccccn2)CC1,-4.62
19,Cc1ccc2nc(N(CCCN(C)C)C(=O)CCc3ccccc3)sc2c1.Cl,-66
20,Cc1cc(C)c(S(=O)(=O)/N=C2/C=C(Sc3ncn[nH]3)C(=O)c3ccccc32)cc1C,18.2
21,CCOc1ccc(NC(=O)c2ccc(CN3CCc4ccccc4C3)cc2)cc1,0.805
22,CCOC(=O)CSc1nc2ccccc2c(=O)n1CC(C)C,-35.3
23,Cc1ccc(C(CC(=O)N2CCCC2)c2ccccc2)c(O)c1 (centres unmarked),4.04

row,Compound,"hERG current change (%, negative = inhibition) at 10uM [%]"
1,COC(=O)CCC(=O)OC1(C)C(=O)C2=CN(CCCOC(C)C)C(c3ccc(OC)cc3)=CC2=C(Br)C1=O (centres unmarked),-22.7
2,CC(=O)c1cccc(NC(=O)C(C)N2CCc3ccccc3C2)c1 (centres unmarked),4.43
3,COC(=O)NC1(C(=O)O)CCCC1,-0.802
4,O=c1[nH]c(O)c(N=Nc2ccc(S(=O)(=O)N3CCOCC3)cc2)c(=O)[nH]1,-4.59
5,O=C(Cc1ccc([N+](=O)[O-])cc1)N1CCN(c2ccc([N+](=O)[O-])cc2)CC1,-73.7
6,CCN1/C(=C/c2ccc3ccc(C)cc3[n+]2CC)Sc2ccccc21.[I-],-81.1
7,Cc1cc2c(cc1S(=O)(=O)Nc1c(C)cccc1C)n(C)c(=O)c(=O)n2C,-0.831
8,Cc1ccccc1OCC(O)CN.Cl.O (centres unmarked),-1.72
9,Cc1ccsc1C(=O)N1CCN(c2ncccn2)CC1,7.76
10,Cc1cc(Nc2cccc([N+](=O)[O-])c2)c2cccc(C)c2n1.Cl,-77.3
11,C[C@H]1COc2c(N3CCN(C)CC3)c(F)cc3c(=O)c(C(=O)O)cn1c23,11.2
12,CCc1cc(=O)oc2cc(C)cc(OC(C)C(=O)NCc3cccnc3)c12 (centres unmarked),-32.9
13,Cc1ccccc1NC(=O)CN1C(=O)NC(C)(c2ccc3c(c2)OCO3)C1=O (centres unmarked),9.53
14,Cn1c(=O)c2c(nc(N3CCCC3)n2C)n(C)c1=O,10
15,CCOC(=O)Cc1csc(NC(=O)c2ccco2)n1,0.229
16,COC(=O)C[C@](O)(CCCC(C)(C)O)C(=O)O[C@@H]1C(OC)=C[C@]23CCCN2CCc2cc4c(cc2[C@H]13)OCO4,10.4
17,CCc1nnc(NC(=O)CN2C(=O)c3ccccc3S2(=O)=O)s1,10.7
18,COc1ccccc1N1CCN(CC(O)COc2c(OC)cccc2OC)CC1.Cl (centres unmarked),-48.4
19,COCCN1CCN(c2c(C)c(C)nc3cc(-c4cccc(OC)c4)nn23)CC1,-15.6
20,Cc1ccc(C)c(NC(=O)C(NCC(C)(C)N2CCOCC2)c2ccccc2)c1 (centres unmarked),-62.6
21,COc1cc2c(cc1OC)C(C)N(C(=O)CCN1C(=O)C3C4C=CC(C4)C3C1=O)CC2 (centres unmarked),16
22,O=C(CSc1nnc2ccc(-c3cccnc3)nn12)Nc1ccc(F)cc1,-63
23,CCCCSc1nnc(CNC(=O)C23CC4CC(CC(C4)C2)C3)n1Cc1ccccc1,-29.7

row,Compound,"hERG current change (%, negative = inhibition) at 10uM [%]"
1,CCC1Oc2ccc(C)cc2N(CC(=O)N2CCOCC2)C1=O (centres unmarked),4.58
2,CC1(C)CC(N2CCN(C(c3ccccc3)c3ccccc3)CC2)=CC(=[N+]2CCCCC2)C1.[I-],-72.1
3,Cc1c(C)c(C)c(S(=O)(=O)NCCc2ccccn2)c(C)c1C,-7.95
4,CC(C)NC(=O)Cn1nc(C(F)(F)F)c2c1CCC2,7.42
5,CN(C)CCCN(C(=O)C1=COCCO1)c1nc2ccc(Br)cc2s1.Cl,-67.2
6,CC(C)N1CCC(N2CCN(Cc3cccnc3)CC2CCO)CC1 (centres unmarked),20.3
7,COc1ccc(NC(=O)CN(c2ccc(OC)c(Cl)c2)S(=O)(=O)c2ccccc2)c(OC)c1,8.77
8,CCC(C)N(C(=O)COC(=O)CNC(=O)c1ccccc1F)C1CCS(=O)(=O)C1 (centres unmarked),4.36
9,O=C(NCc1ccco1)C1CCN(Cc2ccc(F)cc2)CC1.O=C(O)C(=O)O,-15.4
10,CCOC(=O)[C@H]1[C@H]2COc3ccc(C)cc3[C@@H]2N2C(=O)CN(Cc3ccc(C)cc3)C(=O)[C@@]12C,4.36
11,COc1ccc(NC(=O)NC2CC3CCCC(C2)N3Cc2ccccc2)cc1 (centres unmarked),-50.1
12,CCN1CCN(CC2COc3ccccc3O2)CC1.Cl (centres unmarked),-4.7
13,Cc1nc(N2CCN(Cc3nc4ccccc4[nH]3)CC2)c2oc3ccccc3c2n1,-52.1
14,Cc1ccc(NC(=O)CN2CCCCC2)c2c1CC(C)(C)O2,1.17
15,O=C(CNC(=O)c1ccccc1)NCC(=O)OCc1ccc(Cl)cc1,-29.3
16,O=C(Nc1ccccc1Cl)c1cc[n+]([O-])cc1,27.8
17,Cc1ccc(N(CC(O)COCc2ccco2)S(=O)(=O)c2ccc(C)cc2)cc1 (centres unmarked),-11.1
18,COc1cc(C(=O)OCCC(C)C)cc(OC)c1O,-1.55
19,CCCCNC(=O)c1cc2c(=O)n3cccc(C)c3nc2n(Cc2ccccc2)c1=N,-77.6
20,Cc1cc(=O)[nH]c2nnc(-c3ccc(Br)cc3)n12,5.99
21,Cc1ccc(Cn2c(Cc3ccccc3)nc3ccccc32)cc1,-10.1
22,CC(C)N(Cc1nc(-c2ccc(Cl)cc2)no1)C(=O)c1cccs1,-8.63
23,CC(=O)N1CCC(C(=O)c2ccc(Cl)cc2)CC1,-0.317

row,Compound,"hERG current change (%, negative = inhibition) at 10uM [%]"
1,Cc1cnc(C(=O)N2CCCC(N3CCN(c4cccc(C(F)(F)F)c4)CC3)C2)cn1 (centres unmarked),-39.7
2,CC(=O)Nc1ccc(/C=N/NC(=S)NC(C)C)cc1,21.3
3,COc1cccc(N2CCN(S(=O)(=O)c3ccc4c(c3)CC(C)N4C(=O)C3CC3)CC2)c1 (centres unmarked),17.8
4,O=C(c1ccco1)N1CCN(C(=O)c2ccc(COc3ccc4c(c3)CCC4)o2)CC1,-69
5,COc1ccc(S(=O)(=O)N2CCN(C(C)C(=O)Nc3ccc(C(C)C)cc3)CC2)cc1 (centres unmarked),-20.6
6,COc1ccc(NC(=O)CN2CCC(NC(=O)c3ccc(OC)cc3)CC2)cc1,-51.1
7,Cc1cc(C)cc(C(=O)OCC(=O)N2CCCC2)c1,9.79
8,Cc1occc1C(=O)N1CCCC(N2CCN(c3cccc(C(F)(F)F)c3)CC2)C1 (centres unmarked),-38.9
9,Cl.O=C(CCN1Cc2ccccc2C1)c1ccc2c(c1)OCCO2,-8.74
10,CC(C)C[C@@H](N)c1nnc(SCC(=O)c2ccc(Cl)cc2)o1.Cl,-37.1
11,COc1ccc(C2(O)CCN(Cc3nnnn3Cc3ccc(C)cc3)CC2)cc1,-21.4
12,COCC(=O)Nc1nc2n(n1)C(c1ccc(Cl)cc1)CC(c1ccc(OC)cc1)N2 (centres unmarked),-73.8
13,COc1ccc(NC(=O)CN(C)C(=O)c2cn(-c3ccccc3)nc2-c2cccnc2)cc1,-24.2
14,CCOc1ccc(Cn2nnc(C(=O)NCc3ccccc3)c2N)cc1,11.6
15,CCOc1ccccc1OCCCOc1ccc(C)cc1Br,7.97
16,CCn1cc(CN2CCc3c([nH]c4ccccc34)C2c2cccc(O)c2)c(C)n1 (centres unmarked),-18.8
17,CCOCCCNC(=O)c1cn(CC)c2ccc(S(=O)(=O)N3CCCC3)cc2c1=O,-6.08
18,Brc1ccc2c(c1)OCCOCCOCCOCCOCCO2,-76.4
19,COc1ccc(-n2c(/C=C/c3ccc(O)c(O)c3)nc3ccccc3c2=O)cc1,10.6
20,CN(CC(=O)N1CCN(c2cccc(Cl)c2)CC1)S(=O)(=O)c1cccs1,-32.9
